Compounds without any hit were thinned out: in the full panel of roughly 83,000, 20% have a hit.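 Each cell line was grown in a 96-well plate and treated with one concentration of compound for 48 hours. Values below 10 were considered active.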 Values without a mark were called inactive. Activity calls are given as the source filed them.

The assay relates to MDA-MB-468 breast. As to the kind of experiment: NCI-60 one-dose screen, 48 h (100 = growth as untreated, 0 = no growth, -100 = all killed). As to conditions: 10 µM unless noted.
Consider `CCOC(=O)c1cnc2c(-c3ccc(Cl)c(Cl)c3)cnn2c1`, for which the growth was 85.4%.

With `O=C1c2ccccc2C(=O)N1c1ccccc1`, the growth is 108%.

Consider `Cc1c(C(=O)NCCN2CCOCC2)cn2ncnc(Oc3ccc(NC(=O)Nc4ccc(Cl)c(C(F)(F)F)c4)cc3)c12`, for which the growth was -10.4% (active).

As for `O=[N+]([O-])c1ccc(Oc2ccc(-c3ccccc3)cc2)cc1`, the growth is 71.4%.

In the case of `FC(F)(F)c1cc(-c2nnc3n2N=C(N2CCCC2)CS3)cc(C(F)(F)F)c1`, the growth was 66.3%.

As for `Nc1c2c(c(O)c3c1=C(CO)C=N3)=NCCS2`, the growth was -72% (active).

With `CCCC(=O)CC(C)=O.CCCC(=O)CC(C)=O.[Cu]`, the growth is 107%.

For the compound `Cc1ccc(-c2cc(-c3ccccc3C)[nH]c(=O)c2C#N)s1`, the growth is 99.3%.

Take `C=C(C)[C@@H]1CC[C@]2(C(=O)N3CCN(C)CC3)CC[C@]3(C)[C@H](CC[C@@H]4[C@@]5(C)CC[C@H](OP(=O)(OCC)OCC)C(C)(C)[C@@H]5CC[C@]43C)[C@@H]12`: the growth was 76.2%.

With `Cc1ccc(/C=C(\C#N)n2nnc3cc(Cl)c(Cl)cc32)cc1`, the growth is 22.3%.

In the case of `CC(=O)[C@@H]1CC[C@]2(C(N)=O)CC[C@]3(C)[C@H](CC[C@@H]4[C@@]5(C)CCCNC(C)(C)[C@@H]5CC[C@]43C)[C@@H]12`, the growth was 82.2%.

Regarding `CCCCCCCCCCCCCCCCCCOc1ccccc1N`, the growth was 101%.

With `Cc1ccc(C(=O)/C=C/c2ccccc2)s1`, the growth was 89.7%.

On to `C[C@]12CC[C@H]3[C@@H](CC=C4C[C@@H](O)CC[C@@]43C)[C@@H]1CC[C@@H]2C(=O)C/C=N/O`, for which the growth is 90.2%.

For `COC(=O)/C=C/C(=O)c1cc(C)cc(C)c1O`, the growth was 110%.

Consider `CCN(CC)CC(O)c1cc(-c2ccc(Cl)cc2)nc2cc(Cl)ccc12` (stereo not given), for which the growth was -76.9% (active).

For `COc1ccc(C/C(=C(\C)c2ccc(OCCN3CCCC3)cc2)c2ccc(OCCN3CCCC3)cc2)cc1`, the growth is 33.2%.

With `COC(=O)c1ccc2c(c1)c1c(C)c3cnccc3c(C)c1n2C`, the growth is -38% (active).

In the case of `COC(=O)CC[C@@H]1O[C@@H](c2cccc(C(F)(F)F)c2)[C@@H](O)[C@H]1O`, the growth is 89%.

`NS(=O)(=O)Oc1ccc(-c2ccc3sccc3c2)cc1`: the growth was 87.1%.

As for `CCOC(=O)C1=C(CSC(=S)N(C2CCCCC2)C2CCCCC2)N(C)C(=O)NC1c1ccccc1` (stereo not given), the growth is 47.3%.

As for `O=C(Nc1nc2ccccc2s1)c1cc(-c2ccc(F)cc2)n2nc(-c3ccccc3)cc2n1`, the growth was 118%.

Regarding `COc1ccc(-c2noc(N)c2-c2cc(OC)c3c(c2)OCO3)cc1`, the growth is 25.6%.

`CC(C)(N)COS(=O)(=O)O`: the growth is 107%.

Regarding `O=C(NNc1ccccc1)C1CCCN1` (stereo not given), the growth was 81%.

With `COC(=O)c1c2c(c[n+]([O-])c1C)C(=O)C=C(NCc1ccccc1)C2=O`, the growth is -74.9% (active).

For `O=C1c2ccccc2C(=O)c2c(NCCN=Cc3c(O)ccc4ccccc34)cccc21`, the growth was 84.5%.

As to `Cn1cc(-c2csc(-c3cn(C)c4ccc(F)cc34)n2)c2cnccc21`, the growth was -49.2% (active).

Turning to `CN(C)c1nc(N)c2nccnc2n1`, the growth is 115%.

Consider `CCCCCC(=O)N1c2ccccc2NC2=C(C(=O)CC(c3ccc(OC)c(OC)c3)C2)C1c1ccc(C(F)(F)F)cc1` (stereo not given), for which the growth was 14.2%.

`CS(=O)(=O)N1CCc2c(-c3cnc(N)nc3)nc(N3CCOCC3)nc21`: the growth was -27.9% (active).

Take `c1ccc2sc(SCCCn3ccnc3)nc2c1`: the growth is 61.8%.

In the case of `Cc1cc(C(C)(C)C)cc(C)c1CC1=NCCN1`, the growth is 93.5%.

`CC/C=C\C[C@H](O)C/C=C1/C(=O)C=C[C@@H]1C/C=C\CCCC(=O)OC(C)C`: the growth is -17% (active).

`COc1ccc(C2=NN(C(N)=S)C(c3ccc4c(c3)OCO4)C2)cc1` (stereo not given): the growth was -0.33% (active).

For the compound `COC(=O)C1=C(C(=O)ON)[C@@H]2C=C[C@@]1([C@@H](Cc1ccccc1)Nc1ccccc1)O2`, the growth is -38.8% (active).

As to `COc1cc(CNC(=O)Cc2ccccc2[N+](=O)[O-])ccc1OCC(=O)NO`, the growth is 98.7%.

Take `CCCCN=C(N)c1ccc(OCCSCCOc2ccc(C(N)=NCCCC)cc2)cc1`: the growth is 38.9%.

Consider `CC(c1ccc(-n2cccn2)cc1)c1cnc(N2CCc3ccc(C(N)=O)cc3C2)s1` (stereo not given), for which the growth is 30.1%.

With `O=C(Nc1ccc(F)c(Cl)c1)Nc1ccc(Cl)c(Cl)c1`, the growth is 9.54% (active).

For the origin of these results see PubChem BioAssay (NCI).
